JMJD2E inh = JMJD2E (human) inhibition; JMJD2E catalytic domain, FDH-coupled NADH fluorescence (FDH is formaldehyde dehydrogenase); Potency, µM (highest dose often 57.1 µM), for inactives: top-dose activity change, negative = inhibition, hits mostly inhibitors; 230,000 tested, 1.6% active; AID 2147; active means well fitted inhibition curve with a large enough effect, not every such curve was filed as active; inconclusive means small, poorly fitted or top-dose-only effect, or another doubt; inactive means no such curve, though single readings can be large or run the other way;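 further: potency means the concentration at half of the fitted maximal effect; 0% = wells with enzyme and -100% = buffer wells without enzyme; nearly all actives have a fitted effect of over 50% in size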
Target sequence (B2RXH2 1-337 limits assumed): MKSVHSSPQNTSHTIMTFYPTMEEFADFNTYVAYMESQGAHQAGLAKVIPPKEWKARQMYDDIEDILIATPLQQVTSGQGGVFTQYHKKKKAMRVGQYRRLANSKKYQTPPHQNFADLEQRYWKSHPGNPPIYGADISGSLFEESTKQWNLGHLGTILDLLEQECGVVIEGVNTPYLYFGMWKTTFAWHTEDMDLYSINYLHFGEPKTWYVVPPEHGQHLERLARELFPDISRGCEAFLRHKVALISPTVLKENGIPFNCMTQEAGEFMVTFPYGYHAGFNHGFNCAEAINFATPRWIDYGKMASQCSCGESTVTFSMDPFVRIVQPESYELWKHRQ
BAZ2B block = BAZ2B (human) inhibition. Q9UIF8. 360,000 tested, 4.4% active. AlphaScreen BAZ2B-H3K14Ac peptide displacement. AID 504333. Potency, µM (titrated, usually from 114 µM), for the others: at the highest dose activity change, negative = inhibition, usual class: inhibitors; further: potency means the concentration at half of the fitted maximal effect; on the % scale 0 is the no-effect control and ±100 the full control effect; nearly all actives have a fitted effect of over 60% in size
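BAZ2B (50 nM) with biotin-H3(5-23)K14Ac peptide (50 nM) in PBS pH 7.4, 0.01% Tween-20, preformed 30 min, then compound 30 min at room temperature; top concentration 110uM. AlphaScreen streptavidin donor/nickel chelate acceptor beads (10 ug/mL final), 20 min dark, signal read.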
JMJD2A Tudor inh = JMJD2A Tudor domain (human) inhibition. AlphaScreen JMJD2A-Tudor / H3K4me3 peptide binding. Potency, µM (titrated, usually from 114 µM), for the others: at the top dose activity change, negative = inhibition, actives largely listed as inhibitors. 390,000 tested, 4.4% active. AID 504339; further: potency means the concentration at half of the fitted maximal effect; on the % scale 0 is the no-effect control and ±100 the full control effect; nearly all actives have a fitted effect of over 50% in size
HP1b binding inh = inhibitors of HP1-beta chromodomain binding to methylated histone tails; P83916; AlphaScreen HP1-beta / biotin-H3K9me3 peptide binding; Potency, µM (titrated, usually from 114 µM), inactives show top-dose activity change, negative = inhibition, actives largely listed as inhibitors; 390,000 tested, 0.56% active; AID 540317; further: potency means the concentration at half of the fitted maximal effect; nearly all actives have a fitted effect of over 70% in size
Target sequence (P83916 whole entry, looked up): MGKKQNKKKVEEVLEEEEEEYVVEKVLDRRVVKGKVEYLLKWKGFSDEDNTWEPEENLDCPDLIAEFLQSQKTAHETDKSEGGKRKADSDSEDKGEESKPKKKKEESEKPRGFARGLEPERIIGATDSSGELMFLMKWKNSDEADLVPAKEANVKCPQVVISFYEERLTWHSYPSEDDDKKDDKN
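HP1-beta protein (50 nM final) preincubated 30 min at room temperature with biotinylated H3(1-18)K9me3 peptide (50 nM) in PBS pH 7.4, 0.01% Tween-20, then compound added for 30 min. AlphaScreen streptavidin donor/nickel chelate acceptor beads (10 ug/mL final), 30 min dark, luminescence read.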
L3MBTL1 block = blocks human L3MBTL1 | Q9Y468 | AlphaScreen L3MBTL1–H3K9me1 peptide binding | Potency, µM (highest dose often 57.1 µM), for inactives: top-dose activity, negative = inhibition, usual class: inhibitors | 230,000 tested, 0.66% active; further: potency means the concentration at half of the fitted maximal effect; on the % scale 0 is the no-effect control and ±100 the full control effect; nearly all actives have a fitted effect of over 60% in size
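First, the protein-peptide complex forms for 30 min at room temperature (L3MBTL1 50 nM, biotinylated H3K9me1 peptide 75 nM). Next, compounds are pin-transferred and incubated 30 min. Finally, AlphaScreen beads are added and read after 30 min.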
PI5P4Ka inh = PI5P4K alpha (human) kinase inhibition; P48426; PI5P4Kalpha enzyme, ADP-Glo luminescence, 60 min; hits give low values; max response, %; 330,000 tested, 1.2% active; AID 652105; active means max response of -50% or lower; inconclusive means between -30% and -50%; inactive means -30% or higher; further: value at the top dose of about 77 µM; on the % scale 0 is the no-effect control and ±100 the full control effect
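Enzyme plus substrate dispensed, test compounds pinned in, then ATP (5 microM final) added. After 60 min at RT, ADP-Glo reagent 1 for 45 min and reagent 2 for 30 min preceded luminescence imaging.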
An asterisk follows results filed as active; ? = inconclusive; / = no result given; [ ] = another dose, or the depositor's remark. Sampled rows, rich in hits. Any-hit rate of the full collection: about 5.7%. Unless noted, the call rests on the fitted dose curve; in most records, active means well fitted inhibition curve with a large enough effect; inconclusive means small, poorly fitted or top-dose-only effect; inactive means no such curve, though single readings can be large or run the other way.

SMILES	JMJD2E inh	BAZ2B block	JMJD2A Tudor inh	HP1b binding inh	L3MBTL1 block	PI5P4Ka inh
CS(=O)(=O)c1ccc(Cl)c(NC(=O)Cc2c(F)cccc2Cl)c1	-6%	-11%	-9%	37%	7%	-4
COc1ccc(OC)c(-c2nc(C(=O)NCCCN3CCOCC3)cc3c2[nH]c2ccccc23)c1	/	50µM*	?	19%	/	-3
CCc1cccc(C)c1NC(=S)NCC1CCN(c2ccc(OC)cc2)C1 (centres undefined)	?	28µM*	45µM*	22µM*	/	1
O=C(CNC(=O)c1ccccc1)N/N=C/c1cc(Br)ccc1O	28µM*	8%	-4%	43%	-5%	2
CC(C)c1nn2c(=O)cc(COC(=O)c3ccc(NC(=O)c4cccs4)cc3)nc2s1	/	-1%	3%	38%	/	/
CSc1c(C#N)sc(=S)n1-c1ccc(C)cc1	-3%	17%	-4%	34%	-12%	2
Cc1ccc(NC(=O)c2cc(N3C(=O)CCC3=O)ccc2N2CCCCC2)cc1	-8%	-15%	-26%	17%	-4%	7
COc1ccc(-c2ccoc2)cc1C1C2C=CCC(C)C2C(=O)N1Cc1ccccc1 (centres undefined)	/	/	?	4%	/	/
COC(=O)C(=C/C=C/c1ccco1)C(=O)OC	-5%	-24%	-9%	38%	-7%	3
Cc1ccnc(NS(=O)(=O)c2ccc(NC(=O)c3ccc(N4C(=O)CCC4=O)cc3)cc2)n1	14%	?	-30%	24%	-10%	-64*
O=C(O)c1cc(N/N=C/C(Cl)=C/c2ccccc2)ccc1Cl	-14%	35µM*	-30%	9%	-15%	1
CCN(CC)C(=O)C1CCCN(C/C=C/c2ccccc2[N+](=O)[O-])C1 (centres undefined)	/	?	3.2µM*	?	-1%	-8
CC1CCCC(C)N1/N=C/c1cc(Br)c(O)c(Br)c1 (centres undefined)	-3%	-23%	/	/	1%	/
COc1ccc(OC)c(Nc2nc(NCCO)c3ccccc3n2)c1	/	50µM*	45µM*	-15%	-2%	5
COc1ccc(C(=O)N2CCC(c3ccncc3)CC2)cc1OC	/	2%	-9%	11%	/	/
Cc1ccc(CN2CCN(/N=C\c3cccc([N+](=O)[O-])c3)CC2)cc1	-7%	28µM*	45µM*	35µM*	?	29
Nc1nc(N)c(N=Nc2ccc(C(=O)O)cc2)c(N)n1	-2%	-19%	-6%	32%	-12%	?
COCCN1C(=O)/C(=C/c2ccc(N3CCCC3)cc2C)SC1=S	-30%	8.9µM*	?	-16%	-25%	3
Cc1ccccc1Nc1nc(N)nc(CSc2nnnn2C)n1	-1%	56µM*	?	21%	-33%	3
COc1ccccc1-c1sc2cc3c(cc2c1C#CC1(O)CCCCC1)OCO3	/	79µM*	-25%	62%	1%	20
Cc1ccccc1Cn1c(=O)n(CCC(=O)NCc2ccco2)c(=O)c2sccc21	/	-10%	0%	29%	/	/
O=C(OCC(=O)N1CCCCCC1)c1ccc([N+](=O)[O-])cc1Cl	-3%	-25%	-25%	19%	-7%	0
CN(C)c1ccc(CNCCC(Cc2ccccc2)c2ccco2)cc1 (centres undefined)	-6%	22µM*	20µM*	?	/	-1
CC[C@H](C)[C@@H]1NC(=O)c2cc([N+](=O)[O-])cc(I)c2NCC[C@@H](C(N)=O)NC(=O)[C@H](CCCN=C(N)N)NC1=O	-1%	?	-28%	34%	2%	0
CC(=O)OCC1=C(C(=O)O)N2C(=O)[C@@H](NC(=O)Cc3ccccc3)[C@H]2SC1	/	/	?	10%	/	8
O=C(C1=C[C@H](c2ccccc2)C[C@H](OCc2ccc(CO)cc2)O1)N1CCN(Cc2ccccc2)CC1	20µM*	?	?	1%	-16%	2
CCS(=O)(=O)c1nc2ccccc2n1CC(=O)Nc1ccccc1C(=O)OC	/	-7%	-12%	20%	/	/

High-throughput results as filed in PubChem.
